In the library only some 2.4% were active in any assay of this set; here they are far more common.
D2 ag-1: agonists of human D2 dopamine receptor; P14416; 0.53% of 340,000 active; HEK293 T-REx D2 cells, calcium flux agonist mode; activation, % at 2 µM; AID 485358;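 active = activation over 3 SD above normal in the single-dose calcium agonist read, cut at about 30% in these data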
Target sequence (P14416 whole entry, looked up): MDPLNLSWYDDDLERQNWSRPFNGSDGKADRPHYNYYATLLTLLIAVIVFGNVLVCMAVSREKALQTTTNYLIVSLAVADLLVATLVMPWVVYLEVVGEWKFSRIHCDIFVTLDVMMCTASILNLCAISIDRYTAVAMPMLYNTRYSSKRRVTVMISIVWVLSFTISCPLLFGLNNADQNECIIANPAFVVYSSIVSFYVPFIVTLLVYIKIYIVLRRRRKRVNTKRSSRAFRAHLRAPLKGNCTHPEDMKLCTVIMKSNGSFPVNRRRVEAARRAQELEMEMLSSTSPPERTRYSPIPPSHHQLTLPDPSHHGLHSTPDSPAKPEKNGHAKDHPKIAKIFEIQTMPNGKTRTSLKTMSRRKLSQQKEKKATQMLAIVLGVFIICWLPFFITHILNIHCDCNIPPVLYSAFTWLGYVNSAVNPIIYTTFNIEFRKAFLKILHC
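Agonism scored from kinetic calcium signal (1 read/sec, 180 s) following compound pin transfer, after a 10 s baseline. Cells: HEK293 Trex line expressing inducible D2 receptor coupled to calcium, dye-loaded after overnight culture at 30 C.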
D2 PAM-1: positive allosteric modulators of human D2 dopamine receptor | 0.23% of 360,000 active | potentiation, % (concentration not given with the values) | P14416 | AID 624464 | DiscoveRx D2 beta-arrestin cells, luminescence, 90 min; 100% = 57 uM dopamine signal; in the data active = potentiation above about 50%
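D2 cells co-treated with compound plus 50 nM dopamine (EC20) for 90 min at 37 deg C to detect potentiation. Beta-arrestin recruitment was read as enzyme-fragment luminescence after 1 h at ambient temperature. Full response was set by 57 uM dopamine.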
D2 ag-2: human D2 receptor agonism in beta-arrestin assay; P14416; DiscoveRx PathHunter D2 beta-arrestin, luminescence, 90 min; 100% = 57 uM dopamine signal; activation, % (no concentration beside the values); 0.084% of 360,000 active; AID 624465; in the data active = activation above about 40%
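Agonist mode: compounds alone added to overnight-plated D2 PathHunter cells for 90 min at 37 C, with 57 uM final dopamine (EC100) defining full response. Beta-arrestin recruitment detected by chemiluminescent reagent, read after 1 h at ambient temperature.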
D2 antag: antagonizes the human D2 dopamine receptor. P14416. HEK293 TREx D2 cells, calcium flux, dopamine EC80. inhibition, % at 10 µM. 2% of 340,000 active; in the data active = inhibition above about 30%; inactive = below that, where a call was filed
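Tetracycline-induced HEK293 TREx cells expressing D2 receptor forced-coupled to calcium signalling, loaded with no-wash calcium dye. Compounds added and calcium flux read 180 s, then dopamine added at EC80 and read a further 180 s.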
D2 PAM-2: positively modulates the human D2 dopamine receptor allosterically; HEK293 T-REx D2, calcium flux, EC20 dopamine potentiation; potentiation, % at 10 µM; P14416; 0.34% of 340,000 active;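 active = potentiation over 3 SD above the plate norm, cut at about 30% in these data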
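Cells plated with tetracycline inducer and held overnight at 30 C; calcium dye loaded 30–90 min at room temperature; baseline taken, compound added and read 180 s; EC20 dopamine then added and read 180 s.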
Each line names hits and unclear results; the compound was inactive in the other large screens.

COC(=O)c1ccc2c(c1)NC(=O)C(N1CCOCC1)S2 (stereo not given)	none
COc1ccccc1N1CCN(C2CCCN(Cc3cccc(O)c3)C2)CC1 (stereo not given)	D2 antag 48.6
COc1cc(C(=O)NCC(c2ccc3c(c2)OCO3)N2CCOCC2)cc(OC)c1OC (stereo not given)	none (no result: D2 PAM-1, D2 ag-2, D2 antag)
O=C(CCCN1Cc2ccccc2C1)c1ccc(F)cc1	D2 antag 79
COc1cc(-c2cc(OC)c3c(C)oc(C)c3c(=O)c2)ccc1OC(=O)c1cccc(Cl)c1	none (no result: D2 ag-1, D2 PAM-1, D2 ag-2, D2 antag)
Cc1cccc(N=C(N2CCOCC2)P(=O)(N2CCOCC2)N2CCOCC2)c1	D2 PAM-2 64.9
CCCc1cc(=O)oc2cc(C)cc(OCC(=O)NC(Cc3c[nH]c4ccc(O)cc34)C(=O)O)c12 (stereo not given)	none
O=C(Nc1ccnn1C1CCN(Cc2ccccc2)CC1)C1CCCC1	none
COC(=O)c1cn(CC(=O)N2C(C)CCCC2C)c2ccccc12 (stereo not given)	none
COc1ccc(C)cc1NC(=O)c1ccc2c(c1)nnn2C1CCCC1	none (no result: D2 PAM-1, D2 ag-2, D2 antag)
Cn1c(=NC(=O)COc2ccccc2)sc2cc(F)cc(F)c21	none
CC(=O)Nc1ccc(N/C=C/C(=O)c2ccco2)cc1	none
COc1ccc2c(c1)-c1nc(NC(=O)c3ccc(OC)c(Br)c3)sc1CC2	none (no result: D2 PAM-1, D2 ag-2, D2 antag)
COc1ccccc1NC(=O)Cn1c(=O)n(Cc2ccccc2)c(=O)c2c1c1cc(C)ccc1n2C	none (no result: D2 PAM-1, D2 ag-2, D2 antag)
CCOc1ccc(NC(=O)CSc2nnc(CC)c(CC)n2)cc1	none (no result: D2 PAM-1, D2 ag-2, D2 antag)
O=C1C=C(Nc2ccc(F)cc2)c2ccccc2C1=O	D2 PAM-1 50.5
CCOc1cc(C=NN2CCCCCC2)ccc1O	D2 PAM-1 51 (no result: D2 ag-1, D2 antag, D2 PAM-2)
Cc1cc(OCc2nn[nH]n2)c2c(-c3ccccc3)cc(=O)oc2c1	D2 antag 51.1
CCOC(=O)C1=C(C)NC(=O)NC1c1cc2c(cc1Br)OCO2 (stereo not given)	D2 PAM-2 51
Cc1ccc(CN2CCN(Cc3ccc(-n4cccn4)cc3)CC2CCO)cc1 (stereo not given)	none
CCOc1ccc(/C=C/c2nc(C#N)c(NCCc3ccccc3)o2)cc1	none (no result: D2 PAM-1, D2 ag-2, D2 antag)
Cc1cccc(-n2c(=O)c3c(n4cnnc24)-c2ccccc2CC32CCCCC2)c1	D2 antag 31, D2 PAM-2 41
O=C1Cc2cc(S(=O)(=O)NCc3ccccc3Cl)cc3c2N1CCC3	D2 PAM-2 34
CC(C)Oc1ccc(CNC(=O)CN2C(=O)c3cccnc3Oc3ccc(Cl)cc32)cc1	none (no result: D2 PAM-1, D2 ag-2, D2 antag)
O=C(Nc1ccc(O)c2c(=O)cc(-c3ccccc3Cl)oc12)c1cccc(Cl)c1	none
Cc1ccc(S(=O)(=O)N(C)c2ccccc2)cc1	none
CN(C)c1ccc(/C=N/NC(=O)CNC(=O)c2ccc3c(c2)OCCO3)cc1	none
CCOC(=O)c1c(NC(=O)CSc2ncn[nH]2)sc(C)c1C	D2 antag 38
Cc1nnc(N2CCN(c3ccccc3F)CC2)c2c1nnn2Cc1ccc(F)cc1	none (no result: D2 PAM-1, D2 ag-2, D2 antag)
CN(c1ccc(C(=O)Nc2ccc(CC#N)cc2)cc1)S(C)(=O)=O	D2 antag 41
COc1ccc(N=C2S/C(=C\c3ccco3)C(=O)N2CC(C)C)cc1	D2 antag 36
CCc1nnc(NC(=O)CN2CCC(O)(c3ccccc3OC)CC2)s1	none
CCN(C(=O)COc1ccccc1)c1nnc(-c2cccnc2)s1	D2 antag 41
Cc1cccc(-n2ncc(C(=O)N3CCN(Cc4ccccc4)CC3)c2C2CCN(C(=O)OC(C)(C)C)CC2)c1	none (no result: D2 ag-1, D2 PAM-1, D2 ag-2, D2 antag)
O=S(=O)(c1cccs1)N1CCN(CC(O)COC2CCCc3ccccc32)CC1 (stereo not given)	none
N#Cc1c(-c2ccco2)cc(-c2ccccn2)nc1N	D2 PAM-2 35.8
COc1cc2c(cc1O)C(Cc1ccc(O)cc1)NCC2 (stereo not given)	D2 antag 74
COc1cccc2sc(N(Cc3cccnc3)C(=O)Cc3ccccc3)nc12	none (no result: D2 PAM-1, D2 ag-2, D2 antag)
O=C(C1COc2ccccc2O1)N1CCN(c2nc3ccc(F)cc3s2)CC1 (stereo not given)	none (no result: D2 PAM-1, D2 ag-2, D2 antag)
O=C(Nc1ccccc1C(=O)NC1CC1)c1ccc([N+](=O)[O-])o1	D2 PAM-1 59, D2 ag-2 inconclusive
Cc1c(C(=O)NCc2ccccc2)c(-c2ccccc2)nn1-c1ccccc1	D2 antag 36
CCC(=O)N1CCc2cc(Br)cc(S(=O)(=O)N(CC)Cc3ccccc3)c21	none (no result: D2 PAM-1, D2 ag-2, D2 antag)
COc1cn(CC(=O)Nc2c(C)cc(C)cc2C)c(CN2CCCCC2)cc1=O	none (no result: D2 PAM-1, D2 ag-2, D2 antag)
C/C(=N\OCc1cccc(C(=O)O)c1)c1ccc(Cl)cc1	D2 antag 55.7
CC(=O)[C@@]1(O)CC[C@H]2[C@@H]3CCC4=CC(=O)CC[C@]4(C)[C@H]3[C@@H](O)C[C@@]21C	none
COc1ccc(N2CCN(C(=O)CSc3nnc4n3C(C)(C)Cc3ccccc3-4)CC2)cc1	none
CCOc1ccc(N2C(=O)CC(NC3CCCCNC3=O)C2=O)cc1 (stereo not given)	D2 antag 45
CCCCN(C(=O)C1CCC(CNS(=O)(=O)c2cccc3nsnc23)CC1)c1ccccc1 (stereo not given)	none (no result: D2 PAM-1, D2 ag-2, D2 antag)
O=C(Nc1ccccc1)C(=O)Nc1ccc2c(c1)N(C(=O)C1CC1)CCC2	D2 antag 35
CC(=O)N(C)c1nnc(-c2ccccn2)s1	D2 antag 42.6
CCOc1ccc(CCNc2ncnc3onc(C)c23)cc1OCC	none (no result: D2 ag-1, D2 PAM-1, D2 ag-2, D2 antag)
CCCOc1ccc(CNC(=O)C(CC)n2nc(C)c3sc4ccccc4c3c2=O)cc1 (stereo not given)	none (no result: D2 PAM-1, D2 ag-2, D2 antag)
[S-]C(=Nc1ccc(Cl)cc1)N[n+]1ccccc1	D2 antag 62
CC(=O)NCCC(=O)Nc1cc(S(=O)(=O)N2CCCCC2)ccc1N1CCN(C)CC1	none
COc1ccc(-c2nn(-c3ccccc3F)cc2CNCCn2nc(C)cc2C)cc1	D2 antag 37.3
CSc1nc(Cl)cc(=O)[nH]1	none
Fc1ccc(Nc2ncnc3onc(-c4cccc(Cl)c4)c23)c(F)c1	none (no result: D2 PAM-1, D2 ag-2, D2 antag)
CCCn1cc(S(=O)(=O)c2ccccc2)c(=O)c2cc(OC)c(OC)cc21	D2 PAM-2 39.4
Cc1ccc(-n2nc3c(c2NC(=O)c2ccco2)CS(=O)C3)c(C)c1 (stereo not given)	D2 antag 33
Brc1ccc(-c2noc(COc3ccc4c(c3)CCC4)n2)o1	D2 antag 43
Cc1cc2oc(C(=O)Nc3nonc3C)c(C)c2cc1Cl	D2 PAM-2 34
CCc1cccc(NC(=O)c2ccc(CNS(=O)(=O)c3ccc4c(c3)C(C)(C)C(=O)N4C)cc2)c1	none (no result: D2 PAM-1, D2 ag-2, D2 antag)

Compound activity deposited in PubChem BioAssay by National Center for Advancing Translational Sciences (NCATS).
